Screening results as filed in PubChem BioAssay.
An excerpt weighted towards active compounds, which were near 6.7% of everything screened.
T cruzi growth-1 = blocks T. cruzi growth in NIH3T3 culture | T. cruzi beta-gal in NIH3T3, GalScreen luminescence, 90 h | inhibition, % at 8.34 µM | 77,000 compounds, 5.9% hits | AID 624255;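 active = mean inhibition above about 93%, with at least 55% of replicates each passing it, limit read from the data, passing the limit was not always enough; inconclusive = only one of those two conditions holds; inactive = neither condition holds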
C diff growth = C. difficile growth inhibition; Clostridium difficile clinical isolate growth, OD600, 24 h; hits give low values; AID 1259249; 86,000 compounds, 0.25% hits; growth activity, negative = inhibition, % at 16 µg/mL (by protocol);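 active = mean growth activity at or below -80% and every replicate also at or below -80%; inconclusive = mean at or below -80% but some replicate above -80%; inactive = mean growth activity above -80%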;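 also: 0% = DMSO wells and -100% = levofloxacin 16 µg/mL wells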
Pf Dd2 growth = P. falciparum Dd2 growth inhibition. SYBR Green, 72 h; hits give low values. 94,000 compounds, 2.3% hits. activity change, % at 10 µM. AID 1159554; in the data active = activity change below about -80%; inconclusive = no clear call, values can overlap the other calls
T cruzi growth-2 = blocks T. cruzi growth in NIH3T3 host cells. shares compounds with T cruzi growth-1. T. cruzi beta-gal in NIH3T3, GalScreen luminescence, 90 h. inhibition, % at 8.35 µM. 5,600 compounds, 72% hits;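 active = mean replicate inhibition above about 95% and at least 55% of replicates individually reaching it, limit read from the data; inconclusive = only one of the two criteria is met; inactive = neither criterion is met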
T cruzi growth-3 = inhibitors of T. cruzi proliferation; T. cruzi beta-gal in NIH3T3, GalScreen luminescence, 90 h; 5,600 compounds, 21% hits; inhibition, % at 2.09 µM; shares compounds with T cruzi growth-1; AID 651740;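 active = mean inhibition above about 95%, with at least 55% of replicates also reaching it, limit read from the data; inconclusive = meets just one of the two conditions; inactive = meets neither condition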;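 also: plate controls were neutral control median for no effect and positive control median for full effect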
3T3 cytotox = cytotoxicity in mouse NIH/3T3 fibroblasts; shares compounds with T cruzi growth-1; cytotoxicity (signal decrease), % at 8.35 µM; NIH/3T3 viability, CellTiter-Glo ATP luminescence, 90 h; 5,600 compounds, 14% hits; AID 651742;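 active = mean signal decrease across replicates above about 35% based on untreated-well scatter, with enough replicates individually passing, limit read from the data; inconclusive = no rule stated though some were filed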;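 also: 0% = median of neutral control wells and 100% = median of positive control wells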
3T3 cytotox 2 = kills mouse NIH/3T3 fibroblasts. shares compounds with T cruzi growth-1. NIH/3T3 viability, CellTiter-Glo ATP luminescence, 90 h. inhibition, % at 24.9 µM. 5,600 compounds, 56% hits. AID 651744;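 active = mean loss of cell viability signal at or above a set limit, and enough replicates individually reaching it; inconclusive = meets only the mean limit or only the replicate share; inactive = meets neither condition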;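 also: 0% = median of neutral control wells and 100% = median of positive control wells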
Starred values were filed as active, the others as inactive; ? = inconclusive; nt = not tested or not shown.

SMILES | T cruzi growth-1 | C diff growth | Pf Dd2 growth | T cruzi growth-2 | T cruzi growth-3 | 3T3 cytotox | 3T3 cytotox 2
C[C@@H]1CN([C@H](C)CO)C(=O)c2cc(NC(=O)Nc3ccc4c(c3)OCO4)ccc2O[C@@H](C)CCCCO[C@@H]1CN(C)C(=O)C1CCCCC1 | 18 | -3 | -78 | nt | nt | nt | nt
COc1cccc(-c2ccc3c(c2)O[C@H](CN(C)C(=O)c2ccccc2F)[C@@H](C)CN([C@H](C)CO)S3(=O)=O)c1 | nt | 8 | -63 | nt | nt | nt | nt
C[C@H]1CCCCO[C@@H](CN(C)Cc2ccncc2)[C@@H](C)CN([C@@H](C)CO)C(=O)c2cc(NC(=O)c3ccccc3)ccc2O1 | -42 | 0 | nt | nt | nt | nt | nt
CC(C)NC(=O)N(C)C[C@@H]1OCCCC[C@@H](C)Oc2ccc(NC(=O)Nc3cccc4ccccc34)cc2C(=O)N([C@@H](C)CO)C[C@@H]1C | 13 | 4 | nt | nt | nt | nt | nt
O=C(C[C@H]1CC[C@@H]2[C@H](COC[C@@H](O)CN2Cc2ccccc2F)O1)NC1CCC1 | 3 | 4 | nt | nt | nt | nt | nt
COc1ccc(S(=O)(=O)N(C)C[C@@H]2OCCCC[C@H](C)Oc3ccc(NC(=O)Nc4ccc(F)cc4)cc3C(=O)N([C@@H](C)CO)C[C@@H]2C)cc1 | 116* | 2 | -79 | 108* | 93 | -17 | -11
C[C@@H]1CCCCO[C@@H](CN(C)C(=O)C2CCCCC2)[C@H](C)CN([C@@H](C)CO)C(=O)c2cc(NS(=O)(=O)c3cccs3)ccc2O1 | 17 | -5 | -9 | nt | nt | nt | nt
COc1ccc(NC(=O)N2CCCCN3[C@@H](CO)[C@H](c4ccc(C#CCC(C)C)cc4)[C@@H]3C2)cc1 | 114* | -5 | -78 | 98* | 106* | 118* | 103*
C[C@H](CO)N1C[C@H](C)[C@@H](CN(C)Cc2ccccc2)Oc2cc(-c3ccncc3)ccc2S1(=O)=O | 117* | -2 | -69 | 99* | 103* | 71* | 76*
C[C@@H]1CN([C@H](C)CO)C(=O)c2cccc(NC(=O)Nc3ccc(C(F)(F)F)cc3)c2O[C@H]1CN(C)S(=O)(=O)c1ccc(F)cc1 | ? | 2 | 10 | 108* | 34 | 10 | 39*
CC(C)NC(=O)N1[C@H](C#N)[C@@H](c2ccc(C#CC3CCCC3)cc2)[C@@H]1CO | 99* | -2 | -44 | 106* | 70 | 7 | -21
CCCC#Cc1ccc([C@@H]2[C@H]3CN(Cc4cncnc4)CCCCN3[C@H]2CO)cc1 | 91 | -2 | 5 | nt | nt | nt | nt
Cc1noc(C)c1NC(=O)Nc1ccc2c(c1)C(=O)N([C@H](C)CO)C[C@@H](C)[C@@H](CN(C)C(=O)Nc1ccccc1)O2 | 35 | nt | 43 | nt | nt | nt | nt
CCC(=O)Nc1ccc2c(c1)C(=O)N(C)[C@H]1CC[C@H](CC(=O)NCc3ccccc3Cl)O[C@@H]1CO2 | -3 | -4 | -7 | nt | nt | nt | nt
COCC(=O)N[C@H]1CC[C@@H](CC(=O)N2CCCCC2)O[C@H]1CO | 13 | nt | 5 | nt | nt | nt | nt
COc1ccc2c3c(n(C)c2c1)[C@@H](CO)NCC31CN(Cc2ccccc2Cl)C1 | nt | 8 | -23 | nt | nt | nt | nt
CC(C)NC(=O)Nc1ccc2c(c1)C(=O)N([C@@H](C)CO)C[C@H](C)[C@@H](CN(C)C(=O)c1ccncc1)OCCCC[C@H](C)O2 | 1 | 0 | -33 | nt | nt | nt | nt
C[C@@H]1CN([C@H](C)CO)C(=O)c2cc(C#Cc3ccccc3F)cnc2O[C@H]1CN(C)S(=O)(=O)c1ccccc1F | 114* | -5 | -43 | 110* | 90 | 39* | ?
COc1cccc(-c2ccc([C@H]3[C@@H](CO)N(C(=O)Cc4ccccc4)[C@H]3C#N)cc2)c1 | 97* | 10 | -73 | 96* | 99* | 21 | 37*
CCc1cnc(N2[C@@H](C#N)[C@@H](c3ccccc3)[C@@H]2CO)s1 | -3 | -7 | 15 | nt | nt | nt | nt
